Compound activity from PubChem BioAssay.
Rows were chosen to be rich in hits. Some 2.4% of all compounds tested hit in one or more screens of this group.
D2 PAM-1: Beta-Arrestin HTS for Positive Allosteric Modulators of the Human D2 Dopamine Receptor: Potentiators; D(2) dopamine receptor (Homo sapiens), P14416; DiscoveRx D2 beta-arrestin cells, luminescence, 90 min; 100% = 57 uM dopamine signal; potentiation, % (no concentration beside the values); 360,000 compounds, 0.23% hits; in the data active = potentiation above about 50%; inconclusive = mostly about 30% to 49%
Target sequence (P14416 whole entry, looked up): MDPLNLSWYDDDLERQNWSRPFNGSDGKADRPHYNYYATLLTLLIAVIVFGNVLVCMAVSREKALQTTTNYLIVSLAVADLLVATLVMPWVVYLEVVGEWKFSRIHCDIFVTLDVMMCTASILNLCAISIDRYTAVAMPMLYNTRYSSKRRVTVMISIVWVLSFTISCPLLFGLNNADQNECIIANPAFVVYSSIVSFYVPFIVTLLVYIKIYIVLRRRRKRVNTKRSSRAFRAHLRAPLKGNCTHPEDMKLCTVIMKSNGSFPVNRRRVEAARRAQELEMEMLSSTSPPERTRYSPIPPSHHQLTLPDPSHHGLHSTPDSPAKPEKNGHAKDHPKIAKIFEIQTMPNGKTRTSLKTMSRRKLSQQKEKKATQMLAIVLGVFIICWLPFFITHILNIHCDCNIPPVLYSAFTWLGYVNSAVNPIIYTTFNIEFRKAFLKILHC
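PathHunter beta-arrestin assay in DiscoveRx D2 cells. Compounds were added with an EC20 of dopamine (50 nM final) for 90 min at 37 deg C. Luminescence was read 1 h after detection reagent, with 57 uM dopamine as the EC100 control.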
D2 ag-1: Beta-Arrestin HTS for Positive Allosteric Modulators of the Human D2 Dopamine Receptor: Agonists | DiscoveRx PathHunter D2 beta-arrestin, luminescence, 90 min; 100% = 57 uM dopamine signal | activation, % (concentration not given with the values) | 360,000 compounds, 0.084% hits | AID 624465, 2012; in the data active = activation above about 40%; inconclusive = between about 15% and that limit
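DiscoveRx PathHunter D2 beta-arrestin cells (2,100/well) attached overnight, then compound-stimulated 90 min at 37 C in HBSS/10 mM HEPES/0.1% Tween-20 buffer; beta-galactosidase complementation read by luminescence after 1 h at ambient temperature. Dopamine 57 uM final (EC100) as control.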
D2 PAM-2: HTS Assay for Positive Allosteric Modulators of the Human D2 Dopamine Receptor: Primary Screen for Potentiators. D(2) dopamine receptor (Homo sapiens), P14416. HEK293 T-REx D2, calcium flux, EC20 dopamine potentiation. potentiation, % at 10 µM. 340,000 compounds, 0.34% hits. AID 485347, 2010;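 active = potentiation over 3 SD above the plate norm, cut at about 30% in these data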; note: 0% is about no effect
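Tetracycline-induced HEK293 T-REx cells force-coupled to calcium signalling expressed D2; compounds were pin-added after a 10 s baseline, read kinetically 180 s, then an EC20 dopamine challenge followed with a further 180 s calcium read.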
D2 antag: HTS Assay for Allosteric Antagonists of the Human D2 Dopamine Receptor: Primary Screen for Antagonists. D(2) dopamine receptor (Homo sapiens), P14416. HEK293 TREx D2 cells, calcium flux, dopamine EC80. inhibition, % at 10 µM. 340,000 compounds, 2% hits; in the data active = inhibition above about 30%; inactive = below that, where a call was filed; note: 0% is about no effect
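Inhibition of EC80 dopamine-driven calcium flux, recorded kinetically, defines activity here; cells are a tetracycline-induced HEK293 T-REx line expressing force-coupled D2.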
D2 ag-2: HTS Assay for Allosteric Agonists of the Human D2 Dopamine Receptor: Primary Screen for Agonists | 340,000 compounds, 0.53% hits | HEK293 T-REx D2 cells, calcium flux agonist mode | activation, % at 2 µM;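 active = activation over 3 SD above normal in the single-dose calcium agonist read, cut at about 30% in these data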; note: 0% is about no effect
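Calcium-flux readout, 1 cycle/sec over 180 s following compound pin transfer, in inducible HEK293 Trex D2 cells (force-coupled); dopamine controls included. Positive calcium responses during this window marked compounds as potential agonists.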
* hit, by the source's call; u = inconclusive; x = no result shown.

SMILES	D2 PAM-1	D2 ag-1	D2 PAM-2	D2 antag	D2 ag-2
O=C(c1ccc(Oc2ccc([N+](=O)[O-])cc2)cc1)N1CCCCCC1	-3	-6	-3	3	-1
Cc1cccc(Cc2c(C)nc3nc(SCC(=O)O)nn3c2C)c1	-4	-4	47*	-6	0
O=C(c1cc2ccccc2oc1=O)N1CCN(Cc2ccc3c(c2)OCO3)CC1	-19	0	-8	1	0
O=C(c1cnccn1)N1CCCC(N2CCN(c3cccc(Cl)c3)CC2)C1 (stereo unspecified)	-20	5	-3	8	37*
COc1cc(NC(=O)CCc2nc3cccnc3n2Cc2cccs2)cc(OC)c1OC	x	x	-3	x	0
COc1ccc(N2CC(NC(=O)COc3ccccc3C)CC2=O)cc1OC (stereo unspecified)	x	x	8	x	0
COc1cc(/C=C2\SC(=Nc3ccc(Cl)c(C(=O)O)c3)NC2=O)c(Br)c(Br)c1O	-1	-4	-1	37*	87*
CCN(CC)c1ccc(/C=C(/C#N)C(=O)NC(C)C)o1	-9	-4	-7	9	9
Cc1c(NS(=O)(=O)c2cccc(C(=O)N3CCCC3)c2)c(=O)n(-c2ccccc2)n1C	-21	2	x	x	x
CCN(CC)c1ccc(/C=N/NC(=O)CNC(=O)c2ccc3c(c2)OCCO3)cc1	-18	-8	-19	33*	0
Cc1c(C(=O)NCc2ccccc2)c(-c2ccccc2)nn1-c1ccccc1	-2	1	1	36*	1
COC(=O)c1ccc(NC(=O)Cn2ccn3nc(-c4ccc(OC)cc4)cc3c2=O)cc1	x	x	9	x	1
CCOC(=O)c1c(-c2ccc(OC)cc2)oc2ccc(OCC(N)=O)cc12	-3	u	-7	19	0
O=C(COC(=O)C1=NN(c2ccccc2)C(=O)CC1)NCc1ccccc1Cl	13	-3	-5	32*	-1
O=S(=O)(c1ccc(Cl)cc1)N(CCCN1CCOCC1)Cc1cccs1	-18	3	-24	43*	0
O=C1CN2C(=N1)N(Cc1ccccc1)c1ccccc12	6	0	-13	71*	1
CC(C)c1ccc(NC(=O)c2cn(C3CCCC3)c(=O)c3c2c2ccccc2n3C)cc1	x	x	8	x	x
S=C(NCC1CCCO1)N1CCN(c2nc(-c3ccccc3)cs2)CC1 (stereo unspecified)	-16	1	-20	67*	1
Cc1cc(C)cc(N(C(=O)c2ccco2)C(C(=O)NC2CCCC2)c2ccncc2)c1 (stereo unspecified)	8	-1	4	37*	-1
CN=c1scc(-c2ccc([N+](=O)[O-])cc2)n1/N=C/c1ccco1	8	0	7	-3	0
COc1ccc2c(c1)CCc1sc(NC(=O)c3ccco3)nc1-2	4	5	30*	-2	-1
COc1ccc(-c2cc(C(F)(F)F)n3nc(C(=O)O)c(Cl)c3n2)cc1OC	x	x	-3	x	x
CC(C)N(C(=O)/C=C/c1cccc([N+](=O)[O-])c1)C(C)C	-9	-1	19	24	1
Nc1ccccc1C(=O)NCc1ccc(Cl)cc1	8	2	1	30*	27
CN(CC(=O)NCc1ccc(Cl)cc1)S(=O)(=O)c1ccc2c(c1)c(=O)n(C)c(=O)n2C	x	x	6	x	-1
SMILES	D2 PAM-1	D2 ag-1	D2 PAM-2	D2 antag	D2 ag-2
CC(C)CN1C(=O)C(=O)N(CC(=O)NC(C)CCc2ccccc2)C1=O (stereo unspecified)	19	4	-2	52*	1
COC(=O)c1ccc(Cl)cc1NC(=O)N1CC=C(c2c[nH]c3ccccc23)CC1	x	x	-4	x	3
CCOc1ccccc1NC(=O)Cn1c(=O)n(Cc2ccco2)c(=O)c2ccc(C(=O)NC3CCCC3)cc21	x	x	2	x	0
COc1ccc(-c2noc(N3CCC(C(=O)NCc4ccccc4Cl)CC3)n2)cc1	-3	-2	14	48*	1
CN1CCN(C(c2ccccc2)c2ccc(Cl)cc2)CC1 (stereo unspecified)	-28	-4	x	x	x
Cc1cc(-n2c(C)cc(C(=O)COc3ccc(F)c(F)c3)c2C)no1	0	9	-15	30*	0
COc1ccc(Cn2c(CO)cnc2SCc2cccc(C)c2)cc1	x	x	-8	x	-1
O=C(NCC1CCCO1)c1cc(S(=O)(=O)Nc2ccc(Br)cc2)ccc1Cl (stereo unspecified)	9	2	3	53*	0
Cc1ccccc1OCc1nc(-c2ccc(NC(=O)c3ccco3)cc2)no1	6	7	43*	-31	-1
Cc1ccc2[nH]c3c(c2c1)CCN(C)C3	-5	-5	-16	34*	1
COc1cccc(C(=O)NCC2CCCN(C3CCCCC3)C2)c1OC (stereo unspecified)	1	0	-17	57*	1
Cc1ccc(S(=O)(=O)CC(=O)c2ccc(C)c([N+](=O)[O-])c2)cc1	-8	2	0	79*	1
CCOC(=O)c1c(C)[nH]c(C)c1S(=O)(=O)N1CCC(C(=O)Nc2ccc(F)cc2F)CC1	x	x	-10	x	0
Cc1cccc(N2CCN(c3ccc4cc(S(=O)(=O)N5CCC(C)CC5)ccc4n3)CC2)c1C	x	x	7	x	0
CN(C)CCCNC(=S)/N=c1\sccn1Cc1ccccc1Cl	-11	-2	-40	90*	0
CCN1C(=O)CSc2ccc(C(=O)NCCCN3CCOCC3)cc21	-10	-2	-7	-1	35*
CCCCN(CCCC)C(=O)c1c[nH]c2ccc(S(=O)(=O)Nc3cccc(Cl)c3C)cc2c1=O	x	x	15	x	0
C=CCNc1nc(Cl)nc(Nc2ccc(OC)cc2OC)n1	-4	-1	1	-13	0
CC(=O)Nc1cccc(C(=O)/C=C/c2ccc(N(C)C)cc2)c1	u	6	-3	35*	86*
CSc1nc(Cl)cc(=O)[nH]1	3	0	-6	-23	0
COc1cc2c(cc1OC)C(c1ccc(F)cc1)N(c1ccc(F)cc1)C(=O)C2 (stereo unspecified)	x	x	2	x	1
C=Cc1ccc(N=Cc2c(O)ccc3ccccc23)cc1	3	-1	16	44*	2
CCOc1ccc(NC(=O)C2CCN(S(=O)(=O)c3cccs3)CC2)cc1	11	5	32*	-1	-2
